{
  "source": "PubChem BioAssay (NCI)",
  "note": "The panel holds about 79,000 compounds, 15% with a hit somewhere; the sample as a whole holds those more often. Unmarked numbers belong to inactive results. Activity calls are given as the source filed them. Rule as the data show it: active = growth inhibition above about 70%; inactive = the rest.",
  "data": [
    {"test": "NCI Yeast Anticancer Drug Screen. Data for the cln2 rad14 strain (AID 165);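 also: 0% = growth equal to vehicle treated cultures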", "conditions": "S. cerevisiae cln2 rad14 strain, at 5.0 µM (retest, dose inferred, filed as 0.5), hits give high values", "summary_of_the_method": "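Each compound was tested on cln2 rad14 yeast. Inhibition of growth was calculated against vehicle-exposed controls.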", "values": [
      {"smiles": "CC(C)c1ccc2c(c1)CC[C@@H]1[C@](C)(CO)CCC[C@]21C", "growth inhibition": "2%"},
      {"smiles": "O=c1c2ccccc2ncn1Cc1ccccc1[N+](=O)[O-]", "growth inhibition": "-11%"},
      {"smiles": "O=C(NO)C(=O)Nc1cc(Cl)ccc1Cl", "growth inhibition": "2%"},
      {"smiles": "CCCCCCCCCCCCOC(=O)C[n+]1cccc(C(=O)Nc2ccccc2)c1", "growth inhibition": "96% (active)"},
      {"smiles": "O=C1C=CC(=O)c2ccc(=O)ccc21", "growth inhibition": "20%"},
      {"smiles": "Cn1c(=O)nc2n(-c3ccc(Cl)cc3)c3cc(Cl)ccc3nc-2c1=O", "growth inhibition": "15%"},
      {"smiles": "Clc1ccc(CN2COc3c(ccc4ccccc34)C2)cc1", "growth inhibition": "0%"},
      {"smiles": "C1CCN(c2nc(N3CCOCC3)c3[nH]c(N4CCCCC4)nc3n2)CC1", "growth inhibition": "8%"},
      {"smiles": "O=C1c2ccccc2-c2cc([N+](=O)[O-])c([N+](=O)[O-])cc21", "growth inhibition": "-15%"},
      {"smiles": "CCC[CH2][Sn]([CH2]CCC)([O]C(=O)Cc1ccc(F)cc1)[O]C(=O)Cc1ccc(F)cc1", "growth inhibition": "16%"},
      {"smiles": "ClCc1ccc2oc3ccccc3c2c1", "growth inhibition": "-1%"},
      {"smiles": "O=C1Oc2ccccc2C(=O)/C1=C/N1C(=O)/C(=C/c2ccc([N+](=O)[O-])cc2)SC1=S", "growth inhibition": "3%"},
      {"smiles": "COC1=CC(=O)c2ncc(Cl)cc2C1=O", "growth inhibition": "-10%"},
      {"smiles": "CN(C)c1ccc(C(c2ccc(N(C)C)cc2)c2ccc3c(c2)OCO3)cc1", "growth inhibition": "98% (active)"},
      {"smiles": "CC(C)(C)OC(=O)CSC#N", "growth inhibition": "8%"},
      {"smiles": "CN=c1ss/c(=N\\C(=S)N(C)C)n1-c1ccccc1", "growth inhibition": "8%"},
      {"smiles": "CCCCCCCCCCCCCCCBr", "growth inhibition": "-5%"},
      {"smiles": "O=c1c2ccccc2[nH]c2c1[nH]c1ccccc12", "growth inhibition": "7%"}
    ]}
  ]
}
